The list shows a part of the results. Results filed as inconclusive are left out. Calls of active or inactive are those of the source. The call rests on the fitted dose curve.
These compounds were tested against Alpha-synuclein (Homo sapiens) (UniProt P37840) (assay: Alpha-synuclein ThS binding assay). Details: recombinant alpha-synuclein fibrils, ThS fluorescence displacement.
Procedure: NIH Molecular Libraries Screening Centers Network [MLSCN] NIH Chemical Genomics Center [NCGC] MLSCN Grant: 1 X01 MH079825-01 Assay Provider: Jeffrey A. Kuret, Ohio State University NCGC Assay Overview: Lewy body disease is characterized by the appearance of lesions containing alpha-synuclein. The protein components in these lesions can be induced to form filaments under experimentally tractable times when incubated in vitro with anionic inducers such as alkyl sulfate detergents or fatty acids. […] Here we describe the in vitro fibrillization of alpha-synuclein. Alpha-synuclein was induced to form filaments by incubation overnight at 37 C in the presence of arachidonic acid. A commonly used fluorescent probe for cross#nbeta-sheet structure, Thioflavin S (ThS), was also added to the reactions. […] Small molecules capable of ThS displacement or antagonizing fibrillization result in a decrease in ThS fluorescence, allowing determination of binding affinities for molecules screened.
NCGC Assay Protocol Summary The assay was performed in 96-well round bottom opaque plates (VWR, West Chester, PA) in 100 uL final volume. […] Fluorescence (ex = 440 nm; em = 485 nm) was measured after brief shaking (10 s) in a FlexStation plate reader (Molecular Devices, Sunnyvale, CA) operated at sensitivity 10, automatic PMT. […]

Which outcome does the source give for `O=C(CCCCn1c(=O)[nH]c2ccccc2c1=O)NCc1ccc2c(c1)OCO2` here?
Its outcome is “inactive”.

Reference: PubChem BioAssay AID937 (National Center for Advancing Translational Sciences (NCATS), 2007)
